# Reference: PubChem BioAssay
# For some assays here: Entries with a potency or affinity are not part of this list. Results filed as inconclusive are left out. This is one part of the list. Activity calls are given as the source filed them. Unless noted, the rule behind the calls is not given here.
# Assays:
# [1] = general cell-killing toxicity readout – plate reader, dry powder samples, cytotoxicity control for PAX8 inhibitor project, dose response (AID 743021)
# [2] = OVCAR-3 cell viability loss – plate reader, dry powder samples, PAX8 inhibitor project, dose response (AID 743044); conditions: max activity: at 35 µM, stronger effect = lower value unless noted
# [3] = toxicity toward immortalized ovarian surface epithelium – cell-based, plate reader, dry powder samples, cytotoxicity control for PAX8 inhibitor project, dose response (AID 743045);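 note: 0% = neutral control median and -100% = positive control median; more negative values mean more cell killing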
# [4] = A2780 cell killing – plate reader, dry powder samples, cytotoxicity control, dose response (AID 743046);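 note: 0% = neutral control wells and -100% = cytotoxic reference compound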
# [5] = Ring1 de-repression measured by qPCR – cell-based, mouse ESC, RT-qPCR, cherry-pick, esBAF inhibitor project, confirmation (AID 743176;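 active = Ring1 gene expression raised more than 2-fold over untreated cells in both replicates at either tested dose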;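 note: Ring1 transcript normalised to actin housekeeping signal by TaqMan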); conditions: mouse ESC E14, Ring1 mRNA RT-qPCR fold change, stronger effect = higher value
# [6] = Fgf4 repression measured by qPCR – cell-based, mouse ESC, RT-qPCR, cherry-pick, esBAF inhibitor project, confirmation (AID 743177;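 active = Fgf4 expression under 0.8 fold of control in both repeat measurements at one or both tested doses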;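 note: Fgf4 transcript normalised to actin in duplex TaqMan qPCR; cells exposed to compound for 24 h before lysis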); conditions: mouse ESC E14, Fgf4 mRNA qPCR fold change, stronger effect = lower value
# [7] = Bmi1 mRNA increase in mouse ESCs – cell-based, RT-qPCR, mouse ESC, single point, cherry-pick, confirmation (AID 743180;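 active = Bmi1 expression fold change above 6 at either tested concentration, seen in replicate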;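 note: higher fold means more Bmi1 de-repression and stronger esBAF inhibition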); conditions: mouse ESC E14, Bmi1 mRNA qPCR fold, stronger effect = higher value
# [8] = viability loss in A549 cells – cell-based, plate reader, single point, cherry-pick, cytotoxicity control (AID 743188); conditions: at 25 µM
# [9] = viability loss in HepG2 cells – cell-based, plate reader, single point, cherry-pick, cytotoxicity control (AID 743189; in the data active = activity change below about -50%); conditions: at 25 µM, stronger effect = lower value
# [10] = viability loss in HEK293 cells – cell-based, plate reader, single point, cherry-pick, cytotoxicity control (AID 743190; in the data active = activity change below about -38%, passing the limit was not always enough); conditions: at 25 µM
# [11] = toxicity toward HepG2 liver cells – cell-based, plate reader, cherry-pick, antagonist series, cytotoxicity control, dose response (AID 743416);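 note: 0% = neutral control wells and -100% = positive control wells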
# [12] = IGROV1 cell killing – plate reader, dry powder samples, PAX8 inhibitor project, dose response (AID 743043);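 note: more negative means fewer viable cells or more cytotoxicity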
# [13] = OVCAR8 cell viability loss – plate reader, dry powder samples, PAX8 project, dose response (AID 743197)
# [14] = A549 cell cytotoxicity, dose response, cytotoxicity control, plate reader, cherry-pick, antagonist series (AID 743412);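 note: 0% = neutral control wells and -100% = positive control wells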
structure (smiles),measurement,setting,value
COc1cc2nc(C3CCC3)nc(N3CCN(c4ccccc4OC)CC3)c2cc1OC,outcome,[1],inactive
N#C[C@H]1[C@@H](c2ccc(C#Cc3cccc(F)c3)cc2)[C@@H](CO)N1C(=O)C1CCCC1,outcome,[2],inactive
same,outcome,[3],inactive
COc1ccccc1C#Cc1ccc([C@H]2[C@@H](CO)N(C(=O)C3CCCC3)[C@H]2C#N)cc1,outcome,[3],inactive
same,outcome,[4],inactive
O=C(CCCN1C(=O)/C(=C\c2cccc(Br)c2)SC1=S)Nc1ccccn1,outcome,[1],inactive
same,outcome,[4],inactive
O=C(CCCN1C(=O)/C(=C\c2ccccc2OC(F)F)SC1=S)Nc1cccnc1,outcome,[1],inactive
same,outcome,[4],inactive
CCS(=O)(=O)n1nc(-c2ccc(OC)cc2)nc1SC,fold change,"[5]; Ring1 fold increase, at 7 µM",1.25
same,fold change,[5]; at 33 µM,1.01 (inactive)
same,Fgf4 expression fold change,"[6]; Fgf4 expression, at 7 µM",0.938
same,Fgf4 expression fold change,[6]; at 33 µM,1.05 (inactive)
same,fold change,"[7]; Bmi1 de-repression, at 7 µM",1.24
same,fold change,[7]; at 33 µM,1.6 (inactive)
same,cell viability change % (negative = cytotoxic),[8],-13.7% (inactive)
same,"activity change, negative = inhibition",[9],-11.2% (inactive)
same,"activity change, negative = inhibition",[10],-16.8% (inactive)
CC(=O)NC(c1ccc(Cl)cc1)c1ccc2cccnc2c1O (stereo not drawn),outcome,[1],inactive
COc1cc(C2C3=C(COC3=O)Oc3cc4c(cc32)OCO4)cc(OC)c1O (stereo not drawn),outcome,[1],inactive
N#C[C@H]1N[C@H](CO)[C@@H]1c1ccc(C#Cc2ccccc2F)cc1,outcome,[1],inactive
same,outcome,[3],inactive
same,outcome,[4],inactive
O=C(O)c1cccc(COc2ccc3c(c2)CCC3)c1,outcome,[1],inactive
same,outcome,[11],inactive
C[C@@H]1CN([C@@H](C)CO)S(=O)(=O)c2ccc(C#CC3CCCC3)cc2O[C@H]1CN(C)Cc1cccnc1,outcome,[12],inactive
same,outcome,[3],inactive
same,outcome,[13],inactive
O=C1c2cccc3cc([N+](=O)[O-])cc(c23)C(=O)N1CCN1CCCC1,outcome,[1],inactive
N#C[C@@H]1[C@@H](c2ccc(C#Cc3ccccc3F)cc2)[C@@H](CO)N1C(=O)C1CCCC1,outcome,[4],inactive
CC(C)CCCCCCCCCCCCC(=O)NCC(=O)NC1C(C)OC(Nc2ncnc3nc[nH]c23)C(O)C1O (stereo not drawn),outcome,[1],inactive
Cc1ccc2c(c1)c1c3n2CCN(CC(N)=O)C3CCC1 (stereo not drawn),outcome,[1],inactive
COc1cccc(C#Cc2ccc([C@@H]3[C@@H](C#N)N(C(=O)C4CCCC4)[C@@H]3CO)cc2)c1,outcome,[1],inactive
same,outcome,[12],inactive
same,outcome,[2],inactive
same,outcome,[3],inactive
same,outcome,[4],inactive
N#C[C@@H]1[C@@H](c2ccc(C3=CCCCC3)cc2)[C@@H](CO)N1C(=O)NC1CCCCC1,outcome,[1],inactive
same,outcome,[12],inactive
same,outcome,[2],inactive
same,outcome,[3],inactive
same,outcome,[4],inactive
O=C(Nc1ccc(OCC(F)(F)C(F)F)c(C(F)(F)F)c1)c1ccccc1O,outcome,[1],inactive
same,outcome,[3],inactive
same,outcome,[4],inactive
COc1ccc(Nc2ncnc3sc(C)cc23)cc1,fold change,"[5]; Ring1 fold increase, at 7 µM",1.32
same,fold change,[5]; at 33 µM,1.33 (inactive)
same,Fgf4 expression fold change,"[6]; Fgf4 expression, at 7 µM",1.18
same,Fgf4 expression fold change,[6]; at 33 µM,1.26 (inactive)
same,fold change,"[7]; Bmi1 de-repression, at 7 µM",1.3
same,fold change,[7]; at 33 µM,1.05 (inactive)
same,cell viability change % (negative = cytotoxic),[8],-6.19% (inactive)
same,"activity change, negative = inhibition",[9],-4.23% (inactive)
same,"activity change, negative = inhibition",[10],-3.92% (inactive)
COc1ccc(CNC(=O)COc2ccccc2C(=O)c2cnn(-c3ccccc3)c2)cc1OC,fold change,"[5]; Ring1 fold increase, at 7 µM",1.09
same,fold change,[5]; at 33 µM,1.32 (inactive)
same,Fgf4 expression fold change,"[6]; Fgf4 expression, at 7 µM",1.03
same,Fgf4 expression fold change,[6]; at 33 µM,0.967 (inactive)
same,fold change,"[7]; Bmi1 de-repression, at 7 µM",1.36
same,fold change,[7]; at 33 µM,1.57 (inactive)
same,cell viability change % (negative = cytotoxic),[8],0.333% (inactive)
same,"activity change, negative = inhibition",[9],-55.5% (active)
same,"activity change, negative = inhibition",[10],-15.3% (inactive)
COc1cccc(N2CCN(C(=O)c3ccc(CS(=O)c4ccccc4Cl)o3)CC2)c1 (stereo not drawn),outcome,[1],inactive
CC(C)c1cc(C(=O)OCC(=O)N2CCN(C(=O)c3ccco3)CC2)c(O)c(C(C)C)c1,outcome,[1],inactive
same,outcome,[12],inactive
same,outcome,[3],inactive
same,outcome,[4],inactive
CC(=O)N1CCCC(c2cc(C(=O)Nc3ccccc3)no2)C1 (stereo not drawn),outcome,[14],inactive
O=S(=O)(NC[C@@H]1CC[C@@H]2[C@@H](CN2CC(c2ccccc2)c2ccccc2)O1)c1ccccc1F,outcome,[13],inactive
COc1ccc(C(=O)Nc2ccc3ccccc3c2)cc1,outcome,[14],inactive
COc1ccc(/C=N/OCc2ccccc2C#N)c(OC)c1,fold change,"[5]; Ring1 fold increase, at 7 µM",1.08
same,fold change,[5]; at 33 µM,0.981 (inactive)
same,fold change,"[7]; Bmi1 de-repression, at 7 µM",1.34
same,fold change,[7]; at 33 µM,1.44 (inactive)
same,cell viability change % (negative = cytotoxic),[8],-7.58% (inactive)
same,"activity change, negative = inhibition",[9],-31.8% (inactive)
same,"activity change, negative = inhibition",[10],-7.24% (inactive)
CN(C)c1ccc(CSc2ccccc2)cc1,fold change,"[5]; Ring1 fold increase, at 7 µM",1.14
same,fold change,[5]; at 33 µM,1.08 (inactive)
same,fold change,"[7]; Bmi1 de-repression, at 7 µM",1.01
same,fold change,[7]; at 33 µM,0.984 (inactive)
same,cell viability change % (negative = cytotoxic),[8],5.13% (inactive)
same,"activity change, negative = inhibition",[9],-22.2% (inactive)
same,"activity change, negative = inhibition",[10],0.895% (inactive)
Cc1ccc(C(=O)Nc2ccc3c(c2)OCO3)cc1S(=O)(=O)N1CCCCC1,fold change,"[5]; Ring1 fold increase, at 7 µM",1.42
same,fold change,[5]; at 33 µM,1.4 (inactive)
same,Fgf4 expression fold change,"[6]; Fgf4 expression, at 7 µM",0.993
same,Fgf4 expression fold change,[6]; at 33 µM,0.915 (inactive)
same,fold change,"[7]; Bmi1 de-repression, at 7 µM",1.85
same,fold change,[7]; at 33 µM,1.9 (inactive)
same,cell viability change % (negative = cytotoxic),[8],4.97% (inactive)
same,"activity change, negative = inhibition",[9],-30.2% (inactive)
same,"activity change, negative = inhibition",[10],-2.34% (inactive)
O=C(c1noc2c1CCCC2)N1CCc2ccccc2C1,fold change,"[5]; Ring1 fold increase, at 7 µM",1.38
same,fold change,[5]; at 33 µM,1.19 (inactive)
same,Fgf4 expression fold change,"[6]; Fgf4 expression, at 7 µM",1.06
same,Fgf4 expression fold change,[6]; at 33 µM,1.15 (inactive)
same,fold change,"[7]; Bmi1 de-repression, at 7 µM",1.08
same,fold change,[7]; at 33 µM,1.13 (inactive)
same,cell viability change % (negative = cytotoxic),[8],-13.7% (inactive)
same,"activity change, negative = inhibition",[9],0.136% (inactive)
same,"activity change, negative = inhibition",[10],-12.4% (inactive)
CC(C)(C)c1ccc(-c2nc(-c3ccncc3)no2)cc1,outcome,[14],inactive
COc1cc2ccccc2cc1C(=O)Nc1ccccc1C,fold change,"[5]; Ring1 fold increase, at 7 µM",1.25
same,fold change,[5]; at 33 µM,0.965 (inactive)
same,Fgf4 expression fold change,"[6]; Fgf4 expression, at 7 µM",0.978
same,Fgf4 expression fold change,[6]; at 33 µM,0.878 (inactive)
same,fold change,"[7]; Bmi1 de-repression, at 7 µM",1.37
same,fold change,[7]; at 33 µM,1.49 (inactive)
same,cell viability change % (negative = cytotoxic),[8],-15.3% (inactive)
same,"activity change, negative = inhibition",[9],-26.3% (inactive)
same,"activity change, negative = inhibition",[10],-24.6% (inactive)
